Assay outcomes (PubChem)
The list is not random: actives were taken first. Their share in the collection is about 5.2%.
NadD inh – NadD (S. aureus) enzyme inhibition; purified NadD enzyme, colorimetric absorbance read-out; hit rate 0.78% among 360,000; inhibition, % at 20 µM; in the data active = inhibition above about 26%
Vif imaging – inhibitors of HIV Vif | inhibition, % at 7.49 µM | HEK293T cells, Vif self-association by quenched fluorescence, imaging, 24 h | hit rate 0.35% among 340,000; in the data active = inhibition above about 50%, passing the limit was not always enough; inconclusive = no clear call, values can overlap the other calls; inactive = below about 31%
NR3A LBD binder – NR3A (human) ligand-binding domain modulation; NR3A LBD differential scanning fluorimetry, Tm shift; 0% = protein alone, 100% = glycine-bound protein; Tm shift relative to glycine control, % at 25 µM; hit rate 2.5% among 340,000; AID 1259313;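 active = melting temperature shift of at least 10% of the positive control shift, at one fixed dose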
SKN-1 block – inhibitors of C. elegans SKN-1; inhibition, % at 21.8 µM; AID 624304; hit rate 0.49% among 360,000; C. elegans VP596 Pgst-4::GFP/RFP ratio, acrylamide-induced, 24 h;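 active = interference check ratio from 0.5 to 1.5 plus GFP to RFP signal ratio inhibition reaching or exceeding a fixed threshold, cut at about 30% in these data, passing the limit was not always enough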
esBAF inh – inhibitors of esBAF chromatin remodeling in mouse ES cells; reporter increase, % at 12.5 µM; hit rate 2% among 350,000; AID 602393; Bmi1-luciferase knock-in reporter, 24 h; 100% = twice the neutral-well signal; in the data active = activation above about 40%; inconclusive = no clear call, values can overlap the other calls;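 note: 0% = median of the plate's neutral control wells and 100% = double that signal; a rise in the Bmi1 reporter signal indicates esBAF inhibition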
SMARCA2 activ – increases SMARCA2 function in MMTV reporter cells. MG213 cells, MMTV-luciferase reporter, dexamethasone, overnight. activation, % at 9.1 µM. hit rate 1% among 370,000. AID 652017; in the data active = activation above about 7.8%;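 note: 0% = vehicle wells and 100% = reference activator wells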
esBAF Ring1 qPCR – esBAF inhibition confirmed by Ring1 de-repression; shares compounds with esBAF inh; mouse ESC E14, Ring1 mRNA RT-qPCR fold change; 550 tested, under 10 active; AID 743176; fold change at 33 µM;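 active = Ring1 gene expression raised more than 2-fold over untreated cells in both replicates at either tested dose; inconclusive = only one replicate above 2-fold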;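 note: Ring1 transcript normalised to actin housekeeping signal by TaqMan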
esBAF Fgf4 qPCR – represses Fgf4 in mouse ESCs, confirming esBAF inhibition; shares compounds with esBAF inh; mouse ESC E14, Fgf4 mRNA qPCR fold change; active compounds read low; Fgf4 expression fold change at 33 µM; hit rate 4% among 550;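 active = Fgf4 expression under 0.8 fold of control in both repeat measurements at one or both tested doses; inconclusive = under 0.8 fold in just a single repeat measurement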;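 note: Fgf4 transcript normalised to actin in duplex TaqMan qPCR; cells exposed to compound for 24 h before lysis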
Bmi1 derepress – esBAF inhibition confirmed by Bmi1 de-repression | shares compounds with esBAF inh | mouse ESE14 ES cells, Bmi1 mRNA qPCR fold; active compounds read high | fold change at 33 µM | 550 tested, under 10 active;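 active = Bmi1 expression fold change above 6 at either tested concentration, seen in replicate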;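 note: higher fold means more Bmi1 de-repression and stronger esBAF inhibition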
A549 cytotox – A549 cell cytotoxicity; shares compounds with esBAF inh; plate reader; cell viability change % (negative = cytotoxic), % at 25 µM, hits read low; 550 tested, under 10 active; AID 743188; call rule not given here
HepG2 cytotox SP – kills or reduces viability of HepG2 cells; shares compounds with esBAF inh; HepG2 cytotoxicity, plate reader; active compounds read low; activity change, negative = inhibition, % at 25 µM; hit rate 4% among 550; AID 743189; in the data active = activity change below about -50%
HEK293 cytotox SP – HEK293 cell cytotoxicity at single point. shares compounds with esBAF inh. plate reader. activity change, negative = inhibition, % at 25 µM, hits read low. hit rate 3% among 550; in the data active = activity change below about -38%, passing the limit was not always enough
An asterisk follows results filed as active; ? = inconclusive; / = no result shown.

SMILES	NadD inh	Vif imaging	NR3A LBD binder	SKN-1 block	esBAF inh	SMARCA2 activ	esBAF Ring1 qPCR	esBAF Fgf4 qPCR	Bmi1 derepress	A549 cytotox	HepG2 cytotox SP	HEK293 cytotox SP
CC(C)NC(=O)N(C)C[C@H]1OCCCC[C@H](C)Oc2ccc(NS(C)(=O)=O)cc2C(=O)N([C@@H](C)CO)C[C@H]1C	/	/	/	/	-1	/	/	/	/	/	/	/
O=C(Nc1ccc2ccccc2c1)c1cccc2ccccc12	-5	6	-7	12	77*	2	1.1	0.95	1.8	-9	22	-11
C/C(=N\NC(=O)c1ccccc1F)c1ccc2c(c1)Nc1ccccc1S2	4	-16	10	-4	/	0	/	/	/	/	/	/
CC(C)c1ccc(NC(=O)c2cccnc2)cc1	1	2	1	23	85*	4	1.1	0.81	1.6	-1	-27	5
CCC1CCCCN1CCCNC(=O)c1ccc2nc(N3CCCCC3)sc2c1 (stereo unspecified)	-4	2	0	6	?	3	/	/	/	/	/	/
CCn1c2ccccc2c2cc(NC(=O)N3CCCCC3)ccc21	-3	0	/	12	96*	5	1.1	0.94	1.9	7	7	-1
Cc1ccc(C)c(OCc2nc3ccccc3[nH]2)c1	1	-3	0	6	66*	3	1.4	1	1.6	-1	-34	-12
Cc1ccc(S(=O)(=O)N(C)C[C@@H]2OCCCC[C@@H](C)Oc3ccc(NC(=O)Nc4ccc5c(c4)OCO5)cc3C(=O)N([C@@H](C)CO)C[C@@H]2C)cc1	/	/	/	/	7	/	/	/	/	/	/	/
Cc1noc(C)c1S(=O)(=O)Nc1ccc2c(c1)C(=O)N([C@@H](C)CO)C[C@@H](C)[C@@H](CN(C)Cc1ccc3c(c1)OCO3)OCCCC[C@H](C)O2	/	/	/	/	2	/	/	/	/	/	/	/
COc1ccc(F)cc1-c1cc(C(=O)Nc2cccnc2)[nH]n1	1	6	/	18	57*	0	1.2	1	1.8	-9	-1	-13
Oc1c(Cl)cc(Cl)cc1CNc1ccccn1	-2	3	-4	1	4	0	/	/	/	/	/	/
CNC[C@H]1Oc2c(NS(=O)(=O)c3cn(C)cn3)cccc2C(=O)N([C@H](C)CO)C[C@@H]1C	/	/	/	/	-1	/	/	/	/	/	/	/
Cc1ccc(-c2csc(/C=C3/SC(C)C(=O)N3CC(=O)Nc3ccccc3F)n2)cc1 (stereo unspecified)	22	12	8	-4	/	-4	/	/	/	/	/	/
Cc1cc(C)cc(C(=O)OCC(=O)NC2CCCC2)c1	-4	1	1	-8	-1	-1	/	/	/	/	/	/
O=C(Nc1ccc(Nc2ccccc2)cc1)Nc1ccccc1Cl	-3	0	18*	14	70*	2	1.4	0.82	1.6	-1	3	-19
CCOc1ccc(/C=N/NC(=O)c2nnn(-c3nonc3N)c2CN(C)C2CCCCC2)cc1	8	-4	1	-4	3	-1	/	/	/	/	/	/
O=C(NC1CCCCC1)c1ccc(-c2ccccc2)cc1	-2	5	-1	1	70*	1	1.4	0.99	1.5	-3	-34	-6
C[C@@H]1CN([C@H](C)CO)C(=O)c2cccc(NS(=O)(=O)c3ccccc3)c2O[C@H]1CN(C)Cc1ccncc1	/	/	/	/	-1	/	/	/	/	/	/	/
Cc1ccc(OCc2cnc(Cl)s2)c(C)c1	-10	6	1	18	84*	-3	1.1	0.95	1.8	2	-36	-6
C[C@@H]1CN([C@H](C)CO)C(=O)c2cc(NC(=O)NC3CCCCC3)ccc2O[C@H]1CN(C)Cc1ccc(C(=O)O)cc1	/	/	/	/	-3	/	/	/	/	/	/	/
O=C(Nc1cccc(F)c1)c1c(O)c2ccccc2[nH]c1=O	-4	12	3	12	80*	0	0.99	0.95	1.3	6	-17	-9
COc1ccccc1NC(=O)c1ccccc1NS(=O)(=O)c1cccs1	-1	-10	2	4	2	-1	/	/	/	/	/	/
COc1cccc(CNC(=O)C[C@H]2CC[C@@H]3[C@@H](COc4ccc(NC(C)=O)cc4C(=O)N3C)O2)c1	/	/	/	/	0	/	/	/	/	/	/	/
Cc1ccccc1-c1nnc(-c2cccc3ccccc23)o1	3	2	-1	18	71*	2	0.95	0.96	1.7	-7	37	-16
O=C1c2nc3cc(-c4ccccc4)[nH]n3c(=O)c2CN1Cc1ccccc1	/	/	0	/	/	/	/	/	/	/	/	/
SMILES	NadD inh	Vif imaging	NR3A LBD binder	SKN-1 block	esBAF inh	SMARCA2 activ	esBAF Ring1 qPCR	esBAF Fgf4 qPCR	Bmi1 derepress	A549 cytotox	HepG2 cytotox SP	HEK293 cytotox SP
COc1ccccc1NC(=O)Cn1nnc(-c2ccccc2NC(=O)c2cc3ccccc3oc2=O)n1	3	-5	-1	5	66*	3	1.1	0.87	1.5	-7	-3	-13
COc1cc(/C=C2\SC(=S)N(C(C(=O)O)c3ccccc3)C2=O)ccc1O (stereo unspecified)	4	1	2	19	/	1	/	/	/	/	/	/
O=c1oc(-c2ccccc2)cc2ccccc12	1	-21	/	28	77*	7	1.3	1	2	3	-13	-3
O=C(/C=C\c1ccccc1)Nc1nccs1	-1	/	2	-5	/	6	/	/	/	/	/	/
O=C(CCc1nnc(CCc2c[nH]c3ccccc23)o1)NC1CCC1	-8	-4	-1	8	66*	2	0.93	0.96	1.5	-1	-31	4
CO[C@@H]1CN(C)C(=O)c2ccc(NS(=O)(=O)c3ccccc3C)cc2OC[C@@H](C)NC[C@H]1C	/	/	/	/	-2	/	/	/	/	/	/	/
Cc1cccnc1NC(=O)CCCNC(=O)c1ccc(Cl)cc1	0	7	-1	13	4	-3	/	/	/	/	/	/
O=C(c1cc2ccccc2oc1=O)N(Cc1cccs1)C1CCS(=O)(=O)C1 (stereo unspecified)	-5	/	0	-7	70*	6	1.1	?	1.3	-7	-22	-13
Cc1nc2c(sc3nc4c(cc32)COC(C)(C)C4)c(=O)n1Cc1ccccc1	0	/	1	-12	64*	0	1.2	0.81	1.1	2	-29	-16
COc1ccc(C2CC2/C(=N/OC(=O)c2cccs2)c2ccccc2)cc1 (stereo unspecified)	4	-7	0	9	68*	7	1.2	1	1.6	-8	-21	-7
COc1ccc(-c2nc(C#N)c(NC(C)C)o2)cc1	-3	-4	-2	2	67*	2	1.1	1	1.6	-4	-35	-9
